The results in this text go back to PubChem BioAssay AID686979 (National Center for Advancing Translational Sciences (NCATS), 2013).

About 50,000 (12%) of roughly 420,000 compounds were called active. About 26% were inconclusive and are not listed. The sample holds actives, similar compounds and a random draw of the others, so the mix is not that of the screen. Calls follow the shape of the dose curve; as a rule, active = well fitted inhibition curve with a large enough effect; inconclusive = small, poorly fitted or top-dose-only effect; inactive = flat fitted curve, though single readings scatter.
% is scaled to controls: 0 for no effect and ±100 for the full control effect; potency is read from the fitted curve at half-maximal effect.

The test is described as follows: qHTS for Inhibitors of human tyrosyl-DNA phosphodiesterase 1 (TDP1): qHTS in cells in presence of CPT. Also: nearly all actives have a fitted effect of over 55% in size. The following applies: chicken DT40 Tdp1-/-;hTDP1 cells + 20 nM CPT, ATP luminescence, 48 h; series mostly up to 46.2 µM; activity change, negative = growth inhibition: at the top concentration. The method, boiled down: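 Chicken DT40 Tdp1-/- cells stably complemented with human TDP1 were seeded at 400 cells/well in medium containing 20 nM camptothecin, exposed to pin-transferred compounds, and grown at 37 °C for at least 48 hr. Viability was read as ATP luminescence.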
Regarding `O=C1CC2(CCN(C(=O)COc3ccc(F)cc3)CC2)Oc2ccccc21`, the “activity change, negative = growth inhibition” value was -22.1% (inactive).
On the same count and under the same terms, as for `N#Cc1c(NC(=O)c2ccc(N3CCOCC3)c([N+](=O)[O-])c2)sc2c1CCCC2`, the figure is 0.828% (inactive).
For `COc1ccc(N2CCN(C(=O)c3cccs3)CC2)cc1`, the “activity change, negative = growth inhibition” value is -13.7% (inactive).
Turning to `CCOc1ccc2nc(Nc3nc4ccc(NC(C)=O)cc4s3)sc2c1`, the Potency is 18.4 µM (active).
Take `OC(c1ccccc1)c1nc(/C=C/c2ccc(C(F)(F)F)cc2)cs1` (configuration not stated): the “activity change, negative = growth inhibition” value was -21.7% (inactive).
For `O=C(Cn1nnc(N2CCCCC2)n1)c1ccc(Cl)c(Cl)c1`, the “activity change, negative = growth inhibition” value is -16% (inactive).
As to `Cc1ccnc(Nc2nc3ccccc3s2)n1`, the “activity change, negative = growth inhibition” value is -17.4% (inactive).
As to `CCN1CCN(C(=O)N(Cc2ccc(Cl)cc2)S(=O)(=O)c2ccc(C)cc2)CC1`, the “activity change, negative = growth inhibition” value is -26% (inactive).
The same measure, in the same setting: as for `Cc1cc(C)c(S(=O)(=O)c2cc(F)ccc2C)c(=O)[nH]1`, the figure is 2.26% (inactive).
For the compound `COc1cccc(-c2cnc(C(O)c3ccccc3OC)[nH]2)c1` (configuration not stated), the “activity change, negative = growth inhibition” value was -15.6% (inactive).
On the same count and under the same terms, as for `Cc1ccc(C(=O)NCC(c2cccs2)N(C)C)cc1S(=O)(=O)N1CCOCC1` (configuration not stated), the figure is -21.4% (inactive); as for `CC(C)NC(=S)N1CCN(S(C)(=O)=O)CC1`, 2.05% (inactive).
The same measure, in the same setting: in the case of `COc1ccccc1NC(=O)CSc1nnc(CNC(=O)c2ccccc2F)o1` it was 12% (inactive).
For `CC1(C)CC2CC(C)(CN2c2ncnc3ccc(Br)cc23)C1` (configuration not stated), the Potency was 5.17 µM (active).
`COc1cc(C(=O)NCC2(c3ccccc3)CCCC2)ccc1OC(C)C`: the Potency was 20.6 µM (active).
`O=C(Nc1ccccc1Br)c1cc(CN2CCCC2)on1`: the “activity change, negative = growth inhibition” value is -28% (inactive).
Turning to `CCOCCc1nn2c(=O)cc(COC(=O)CNC(=O)c3ccc(C(C)(C)C)cc3)nc2s1`, the Potency is 16.4 µM (active).
Turning to `Cn1c(=O)c(=O)n(C)c2cc(S(=O)(=O)NCCN3CCN(c4ccccc4F)CC3)ccc21`, the “activity change, negative = growth inhibition” value was 0.149% (inactive).
Same read-out and setting: as for `Cc1cc(C)nc(SC(C)C(=O)N/N=C/c2cccs2)n1` (configuration not stated), the figure is -29.3% (inactive); as for `Cc1ccc(-c2ccc(=O)n(CC(=O)NCCCN3CCCCC3)n2)cc1`, -0.122% (inactive); as for `Fc1ccc(NC(=S)N2CCc3[nH]c4ccccc4c3C2)cc1`, -0.771% (inactive).
For `O=C(c1ccccc1F)N1CCN(S(=O)(=O)c2ccc(Br)cc2)CC1`, the “activity change, negative = growth inhibition” value was -17.3% (inactive).
As for `O=C(CN(CC1CCCO1)C(=O)CNS(=O)(=O)c1ccc(F)cc1)NCc1ccco1` (configuration not stated), the “activity change, negative = growth inhibition” value was 3.31% (inactive).
On to `O=C1CCC(C(=O)Nc2ccc(OC(F)F)cc2)N1` (configuration not stated), for which the “activity change, negative = growth inhibition” value is 2.42% (inactive).
Regarding `O=C(NCc1ccccn1)c1c(O)c2c([nH]c1=O)CCCC2`, the “activity change, negative = growth inhibition” value is -28.7% (inactive).
Take `COC(=O)c1c(C)oc2ccc(N(C(=O)Oc3ccccc3)S(=O)(=O)c3ccccc3)cc12`: the Potency is 20.6 µM (active).
As for `COc1cc(/C=C(\C#N)c2nc3ccccc3[nH]2)ccc1O`, the Potency is 25.9 µM (active).
As to `O=C(/C=C/c1ccc(F)cc1)Nc1cccc(S(=O)(=O)Nc2cccc(C(F)(F)F)c2)c1`, the Potency is 14.6 µM (active).
Take `COc1ccc(-n2c(=O)c3sc4ccccc4c3n(CC(=O)Nc3cccc(C)c3)c2=O)cc1`: the “activity change, negative = growth inhibition” value is -11.5% (inactive).
Same read-out and setting: as for `O=C(C(=O)N1CCN(c2ccccc2)CC1)c1ccc2c(c1)OCO2`, the figure is 1.72% (inactive); as for `CCc1ccc(C(=O)OCC(=O)NCC(F)(F)F)cc1`, 0.645% (inactive).
For `Cc1cc(C)c2cc(CN(Cc3nnnn3Cc3ccc(F)cc3)C3CCCC3)c(=O)[nH]c2c1`, the Potency was 14.6 µM (active).
Turning to `Cc1ccc(-c2nc(=N)sn2Cc2ccccc2)cc1`, the Potency is 4.47 µM (active).
`COc1ccccc1CNC(=O)COn1nnc2ccc(S(=O)(=O)N3CCOCC3)cc21`: the “activity change, negative = growth inhibition” value is -23.6% (inactive).
Still for that read-out and setting: in the case of `CC(C)OC(=O)CN1CCN(c2ccc(Cl)cc2)CC1` it was -10% (inactive); in that of `Cc1cccc(-n2ncc(C(=O)N3CCc4ccccc4C3)c2C2CCN(C(=O)OC(C)(C)C)CC2)c1`, 2.4% (inactive).
Consider `CCC(C)C(=O)Nc1cc([N+](=O)[O-])ccc1Cl` (configuration not stated), for which the “activity change, negative = growth inhibition” value was -3.83% (inactive).
Same read-out and setting: in the case of `COc1ccc(C)cc1S(=O)(=O)Nc1cc2c3c(c1)CCC(=O)N3CCC2` it was -11.1% (inactive); in that of `COc1ccc(S(=O)(=O)NCC(c2ccc(N(C)C)cc2)N2CCc3ccccc32)cc1OC` (configuration not stated), -11.8% (inactive).
Same read-out and setting: as for `O=C(COc1ccccc1O)NC1CCCC1`, the figure is 11.9% (inactive).
As to `O=C(NCCN1CCOCC1)/C(=C/c1ccc(F)cc1)NC(=O)c1ccccc1`, the “activity change, negative = growth inhibition” value was -3.57% (inactive).
The same measure, in the same setting: as for `Cc1ccc(Sc2ccncc2S(N)(=O)=O)cc1`, the figure is 3.01% (inactive).
Still for that read-out and setting: in the case of `COc1cc2ccccc2cc1C(=O)N1CCOCC1` it was -0.501% (inactive); in that of `CC[C@]1(C(=O)OC)[C@H]2C(=O)N(C)C(=O)[C@H]2[C@H]2CN(C)C(=NCc3ccccc3)N21`, 1.43% (inactive).
The same measure, in the same setting: in the case of `CCc1nnc(SCc2nc(-c3cccc(C)c3)oc2C)c2cc3sc(C)cc3n12` it was -6.05% (inactive); in that of `COc1ccccc1/C=C/CN1CCC(CO)(Cc2ccccc2)CC1`, -38.5% (inactive); in that of `COc1ccc(OC(C)C(=O)Nc2cccnc2)cc1` (configuration not stated), -18.3% (inactive).
Take `COc1ccccc1CC(=O)Nc1ccc([N+](=O)[O-])cc1OC`: the “activity change, negative = growth inhibition” value is -27.9% (inactive).
Consider `Cc1cc(-c2ccnc(-n3ncc(C(=O)NCCc4ccncc4)c3C)n2)c(C)s1`, for which the activity change, negative = growth inhibition was -1.95% [at 9.04 µM] (inactive).
On the same count and under the same terms, as for `CC(C)CC1(C(=O)NCc2ccccn2)C=CCN1C(=O)c1ccccc1` (configuration not stated), the figure is 3.78% (inactive).
Same read-out and setting: in the case of `O=C(COC(=O)c1ccccc1SCC(=O)NC1CCCCC1)NC1CCCCC1` it was 3.2% (inactive).
Consider `COc1ccc2cc(C(=O)NCC3CCCO3)[nH]c2c1` (configuration not stated), for which the “activity change, negative = growth inhibition” value is -0.892% (inactive).
On to `CCn1cc(/C=C(\NC(=O)c2ccc(C)cc2)C(=O)NCCN2CCOCC2)c2ccccc21`, for which the “activity change, negative = growth inhibition” value was -28.7% (inactive).
On the same count and under the same terms, as for `COc1ccc(Cl)cc1NS(=O)(=O)c1cccc(C(=O)NC2CCC(O)CC2)c1` (configuration not stated), the figure is 1.8% (inactive).
As to `CCC(=C/c1sc2ccc3ccccc3c2[n+]1C)/C=C1\Sc2ccc3ccccc3c2N1C`, the Potency was 0.231 µM (active).
As for `CCOc1cccc(-n2nnnc2-c2ccc(OC)cc2)c1`, the Potency was 2.91 µM (active).
For `CCCCNC(=O)C[C@@H]1C[C@@]2(C(=O)OCC)CCC=C2N(Cc2ccco2)C1=O`, the “activity change, negative = growth inhibition” value is -11.1% (inactive).
For `CCOc1ccc(CCNC(=O)c2ccc3c(c2)sc2nc(-c4ccc(F)cc4)cn23)cc1OCC`, the Potency is 7.31 µM (active).
In the case of `C[C@H](NC(=O)OC(C)(C)C)c1nnc(SCC(N)=O)o1`, the “activity change, negative = growth inhibition” value is 1.58% (inactive).
On the same count and under the same terms, as for `CCCNC(=O)NC(=O)COC(=O)CC(NC(N)=O)c1ccc(Cl)cc1` (configuration not stated), the figure is -6.82% (inactive); as for `COc1ccc(Nc2ccc3ccccc3c2)cc1`, -8.39% (inactive).
Same read-out and setting: in the case of `CCN(CCCNC(=O)C1CCN(S(=O)(=O)c2cnc[nH]2)CC1)c1ccccc1` it was -22% (inactive); in that of `CCN(CC)S(=O)(=O)c1ccc(Cl)c(NC(=O)c2ccncc2)c1`, 7.34% (inactive).
`COc1cc(NS(=O)(=O)c2cccs2)cc(OC)c1`: the Potency entry was “inactive”.
Still for that read-out and setting: in the case of `Cc1cc(C(C)(C)C)oc1C(=O)N(CC(=O)NC1CCCC1)Cc1ccc(Cl)cc1` it was 9.2 µM (active).
`Cc1occc1C(=O)Nc1cccc(S(=O)(=O)N2CCOCC2)c1`: the “activity change, negative = growth inhibition” value is -9.7% (inactive).
As to `Cc1nc(C)c(-c2nnc(-c3cccc(S(=O)(=O)N(C)C)c3)o2)cc1C(=O)NN`, the “activity change, negative = growth inhibition” value is 1.5% (inactive).
